Experimental data reported in PubChem BioAssay (NCI).
Compounds without any hit were thinned out: in the full panel of roughly 83,000, 20% have a hit.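 Note: values are percent growth. 100 is the growth of untreated cells, values between 100 and 0 indicate rising inhibition; between -100 and 0 indicates cell death.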 Activity calls are given as the source filed them. The calls were made as follows: active = growth percent below 10; inactive = the rest.

Experiments:
Assay in all cases: NCI-60 one-dose screen, 48 h (100 = growth as untreated, 0 = no growth, -100 = all killed)
Details in all cases: 10 µM unless noted
SK-MEL-2 melanoma = system: SK-MEL-2 melanoma
EKVX NSCLC = system: EKVX NSCLC
SN12C renal = system: SN12C renal
UO-31 renal = system: UO-31 renal
TK-10 renal = system: TK-10 renal
ACHN renal = system: ACHN renal
CAKI-1 renal = system: CAKI-1 renal
A498 renal = system: A498 renal
CCRF-CEM leukemia = system: CCRF-CEM leukemia
MOLT-4 leukemia = system: MOLT-4 leukemia
SR leukemia = system: SR leukemia
RPMI-8226 leukemia = system: RPMI-8226 leukemia
OVCAR-8 ovarian = system: OVCAR-8 ovarian
OVCAR-5 ovarian = system: OVCAR-5 ovarian
SK-OV-3 ovarian = system: SK-OV-3 ovarian
IGROV1 ovarian = system: IGROV1 ovarian
OVCAR-3 ovarian = system: OVCAR-3 ovarian
HS 578T breast = system: HS 578T breast
NCI/ADR-RES ovarian = system: NCI/ADR-RES ovarian

Measured: growth

CC1=CCc2ccccc21
inactive: SK-MEL-2 melanoma 140% | EKVX NSCLC 110% | SN12C renal 88% | UO-31 renal 70.8% | TK-10 renal 103% | ACHN renal 98.6% | CAKI-1 renal 87.7% | A498 renal 89.9% | CCRF-CEM leukemia 94.3% | MOLT-4 leukemia 97% | SR leukemia 98.6% | RPMI-8226 leukemia 95% | OVCAR-8 ovarian 101% | OVCAR-5 ovarian 102% | SK-OV-3 ovarian 101% | IGROV1 ovarian 88.5% | OVCAR-3 ovarian 106% | HS 578T breast 98.3% | NCI/ADR-RES ovarian 98.1%

C=CCCCCOc1ccccc1-c1cnc(OCCCCC=C)n1C
inactive: SK-MEL-2 melanoma 46.1% | EKVX NSCLC 85.2% | SN12C renal 91.1% | UO-31 renal 69.3% | TK-10 renal 75% | ACHN renal 84.5% | CAKI-1 renal 54.9% | A498 renal 51.1% | CCRF-CEM leukemia 80.9% | MOLT-4 leukemia 91.4% | SR leukemia 30.7% | RPMI-8226 leukemia 80.8% | OVCAR-8 ovarian 83.9% | OVCAR-5 ovarian 95.2% | SK-OV-3 ovarian 75% | IGROV1 ovarian 62.9% | OVCAR-3 ovarian 51.3% | HS 578T breast 66.4% | NCI/ADR-RES ovarian 30.4%

C=C(C)[C@@H]1CC[C@]2(C(N)=O)CC[C@]3(C)[C@H](CC[C@@H]4[C@@]5(C)CC[C@H](O)C(C)(C)[C@@H]5CC[C@]43C)[C@@H]12
inactive: SR leukemia 15.5% [100 µM]
active: SK-MEL-2 melanoma -31.2% [100 µM] | EKVX NSCLC -10.3% [100 µM] | SN12C renal -45.8% [100 µM] | UO-31 renal -100% [100 µM] | TK-10 renal -69.8% [100 µM] | ACHN renal -80.3% [100 µM] | CAKI-1 renal -64.3% [100 µM] | A498 renal -28.3% [100 µM] | CCRF-CEM leukemia 3.11% [100 µM] | MOLT-4 leukemia 1.86% [100 µM] | RPMI-8226 leukemia -19.8% [100 µM] | OVCAR-8 ovarian -64.8% [100 µM] | OVCAR-5 ovarian -21.6% [100 µM] | SK-OV-3 ovarian -45.7% [100 µM] | IGROV1 ovarian -58.1% [100 µM] | OVCAR-3 ovarian -46.6% [100 µM] | HS 578T breast -1.7% [100 µM] | NCI/ADR-RES ovarian -8.91% [100 µM]

O=C1Nc2ccccc2/C1=C/C(=O)c1ccc(N2CCOCC2)cc1
inactive: SK-MEL-2 melanoma 99% | EKVX NSCLC 98% | SN12C renal 93.7% | UO-31 renal 59.6% | TK-10 renal 102% | ACHN renal 72.7% | CAKI-1 renal 78.4% | A498 renal 89.7% | MOLT-4 leukemia 47.8% | SR leukemia 26.7% | RPMI-8226 leukemia 79.6% | OVCAR-8 ovarian 82.9% | OVCAR-5 ovarian 96.9% | SK-OV-3 ovarian 106% | IGROV1 ovarian 70.3% | OVCAR-3 ovarian 60.9% | HS 578T breast 84% | NCI/ADR-RES ovarian 100%
active: CCRF-CEM leukemia 9.92%

O=C(Nc1ccc(Oc2ccc(F)cc2)c(Cl)c1)c1cccnn1
inactive: SK-MEL-2 melanoma 77.7% | EKVX NSCLC 75% | SN12C renal 63.8% | UO-31 renal 55% | TK-10 renal 64.4% | ACHN renal 73.7% | CAKI-1 renal 54.8% | A498 renal 61.1% | CCRF-CEM leukemia 75.1% | MOLT-4 leukemia 59.8% | SR leukemia 97.6% | RPMI-8226 leukemia 62.6% | OVCAR-8 ovarian 71.3% | OVCAR-5 ovarian 84% | SK-OV-3 ovarian 88.8% | IGROV1 ovarian 97.6% | OVCAR-3 ovarian 73.6% | HS 578T breast 95.6% | NCI/ADR-RES ovarian 69.4%

CC1(C)CC[C@]23CC[C@]4(C)[C@H](CC[C@@H]5[C@@]6(C)C/C(=C/c7cccnc7)C(=O)C(C)(C)[C@@H]6CC[C@]54C)[C@H]2[C@H]1OC3=O
inactive: SK-MEL-2 melanoma 27.6% [100 µM] | EKVX NSCLC 74.7% [100 µM] | SN12C renal 41.5% [100 µM] | UO-31 renal 34.8% [100 µM] | TK-10 renal 55% [100 µM] | ACHN renal 36.9% [100 µM] | CAKI-1 renal 40.6% [100 µM] | A498 renal 31.5% [100 µM] | CCRF-CEM leukemia 19.3% [100 µM] | MOLT-4 leukemia 19.4% [100 µM] | SR leukemia 42.4% [100 µM] | RPMI-8226 leukemia 11.3% [100 µM] | OVCAR-8 ovarian 42.4% [100 µM] | OVCAR-5 ovarian 79.7% [100 µM] | SK-OV-3 ovarian 64.6% [100 µM] | IGROV1 ovarian 66.8% [100 µM] | OVCAR-3 ovarian 49.3% [100 µM] | HS 578T breast 54.6% [100 µM] | NCI/ADR-RES ovarian 50.1% [100 µM]

C#CCNC(=O)CC[C@]1(C)[C@H]2CC[C@@H]3[C@@H]([C@@](C)(O)CCC=C(C)C)CC[C@@]3(C)[C@]2(C)CC[C@H]1C(=C)C
active: UO-31 renal -95.8% [100 µM] | ACHN renal 7.69% [100 µM] | CAKI-1 renal 1.83% [100 µM] | CCRF-CEM leukemia -34.4% [100 µM] | MOLT-4 leukemia -29% [100 µM] | RPMI-8226 leukemia -7.33% [100 µM] | OVCAR-8 ovarian 7.74% [100 µM] | IGROV1 ovarian -62.6% [100 µM] | OVCAR-3 ovarian -26.4% [100 µM]
inactive: SK-MEL-2 melanoma 49.1% [100 µM] | EKVX NSCLC 71.7% [100 µM] | SN12C renal 43.9% [100 µM] | TK-10 renal 70.5% [100 µM] | A498 renal 67.1% [100 µM] | SR leukemia 12.8% [100 µM] | OVCAR-5 ovarian 55.6% [100 µM] | SK-OV-3 ovarian 66.6% [100 µM] | HS 578T breast 35.6% [100 µM] | NCI/ADR-RES ovarian 53.6% [100 µM]

C=C(C)[C@@H]1CC[C@]2(C)[C@H](CC[C@@H]3[C@@H]([C@@](C)(O)CCC=C(C)C)CC[C@]32C)[C@@]1(C)CCC(=O)N1CCN(C)CC1
active: SK-MEL-2 melanoma -88.5% [100 µM] | EKVX NSCLC -66.4% [100 µM] | SN12C renal -95.6% [100 µM] | UO-31 renal -100% [100 µM] | TK-10 renal -79.3% [100 µM] | ACHN renal -100% [100 µM] | CAKI-1 renal -90.7% [100 µM] | A498 renal -96% [100 µM] | CCRF-CEM leukemia -27.6% [100 µM] | MOLT-4 leukemia -41.2% [100 µM] | SR leukemia 7.02% [100 µM] | RPMI-8226 leukemia -38.4% [100 µM] | OVCAR-8 ovarian -65.6% [100 µM] | OVCAR-5 ovarian -93.3% [100 µM] | SK-OV-3 ovarian -83.4% [100 µM] | IGROV1 ovarian -82.5% [100 µM] | OVCAR-3 ovarian -85.9% [100 µM] | HS 578T breast -41.5% [100 µM] | NCI/ADR-RES ovarian -87% [100 µM]

CCCCNC(=O)NS(=O)(=O)Cc1ccccc1
inactive: SK-MEL-2 melanoma 119% | EKVX NSCLC 122% | SN12C renal 113% | UO-31 renal 82.8% | TK-10 renal 118% | ACHN renal 106% | CAKI-1 renal 100% | A498 renal 110% | CCRF-CEM leukemia 93.1% | MOLT-4 leukemia 97.5% | SR leukemia 108% | RPMI-8226 leukemia 95.8% | OVCAR-8 ovarian 100% | OVCAR-5 ovarian 108% | SK-OV-3 ovarian 107% | IGROV1 ovarian 97.3% | OVCAR-3 ovarian 109% | HS 578T breast 107% | NCI/ADR-RES ovarian 112%

CC1(C)[C@@H](NOCCCN)CC[C@]2(C)[C@H]3C(=O)C=C4[C@@H]5C[C@](C)(C(=O)O)CC[C@]5(C)CC[C@@]4(C)[C@]3(C)CC[C@@H]12
active: SK-MEL-2 melanoma -63.8% [100 µM] | EKVX NSCLC -41.4% [100 µM] | SN12C renal -82.8% [100 µM] | UO-31 renal -100% [100 µM] | TK-10 renal -84.1% [100 µM] | ACHN renal -100% [100 µM] | CAKI-1 renal -79.1% [100 µM] | A498 renal -88.7% [100 µM] | MOLT-4 leukemia -6.4% [100 µM] | RPMI-8226 leukemia -5.46% [100 µM] | OVCAR-8 ovarian -25.9% [100 µM] | OVCAR-5 ovarian -100% [100 µM] | SK-OV-3 ovarian -23.7% [100 µM] | IGROV1 ovarian -88.5% [100 µM] | OVCAR-3 ovarian -50.1% [100 µM] | HS 578T breast -22.8% [100 µM] | NCI/ADR-RES ovarian -34.2% [100 µM]
inactive: CCRF-CEM leukemia 11.6% [100 µM] | SR leukemia 17.9% [100 µM]

CC1(C)NCCC[C@]2(C)[C@H]3C=CC4=C5C[C@](C)(CO)CC[C@]5(C)CC[C@@]4(C)[C@]3(C)CC[C@@H]12
active: SK-MEL-2 melanoma -84.9% [100 µM] | EKVX NSCLC -87.1% [100 µM] | SN12C renal -94% [100 µM] | UO-31 renal -98.1% [100 µM] | TK-10 renal -78.3% [100 µM] | ACHN renal -95.4% [100 µM] | CAKI-1 renal -96.5% [100 µM] | A498 renal -88.7% [100 µM] | CCRF-CEM leukemia -44.1% [100 µM] | MOLT-4 leukemia -56.7% [100 µM] | SR leukemia -5.08% [100 µM] | RPMI-8226 leukemia -43.8% [100 µM] | OVCAR-8 ovarian -57.8% [100 µM] | OVCAR-5 ovarian -98.7% [100 µM] | SK-OV-3 ovarian -80.1% [100 µM] | IGROV1 ovarian -84.5% [100 µM] | OVCAR-3 ovarian -78.8% [100 µM] | HS 578T breast -46.8% [100 µM] | NCI/ADR-RES ovarian -86.4% [100 µM]

C=C(C)[C@@H]1CC[C@]2(C)[C@H](CC=C3[C@@H]4[C@@H](C)[C@H](C)CC[C@]4(C(N)=O)CC[C@]32C)[C@@]1(C)CCC#N
active: SK-MEL-2 melanoma -62.5% [100 µM] | SN12C renal -75.7% [100 µM] | UO-31 renal -91.5% [100 µM] | TK-10 renal -10.2% [100 µM] | ACHN renal -1.6% [100 µM] | CAKI-1 renal 6.4% [100 µM] | A498 renal -33.6% [100 µM] | CCRF-CEM leukemia -7.62% [100 µM] | MOLT-4 leukemia -1.01% [100 µM] | RPMI-8226 leukemia -21.1% [100 µM] | OVCAR-8 ovarian 3.49% [100 µM] | OVCAR-5 ovarian 1.03% [100 µM] | SK-OV-3 ovarian 5.31% [100 µM] | IGROV1 ovarian 7.81% [100 µM] | OVCAR-3 ovarian -53.6% [100 µM] | HS 578T breast 5.08% [100 µM] | NCI/ADR-RES ovarian -32% [100 µM]
inactive: EKVX NSCLC 11.8% [100 µM] | SR leukemia 30.2% [100 µM]
